# Screening data from PubChem.
# Most compounds without a hit are left out; they make up all but 1.9% or so of the library.
# PABP polyA inh – PABP poly(A) RNA binding inhibitors, primary screen, biochemical, fluorescence polarization, uHTS; Polyadenylate-binding protein 1 (Homo sapiens), P11940; calls only at 35 µM; 1% of 290,000 active;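 note: calls also rest on retests at 20 µM and on dose response follow-up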
# MLLE-PAM2 inh – inhibitors of PABP1 MLLE–PAM2 peptide binding, primary screen, biochemical, fluorescence polarization, FITC-PAM2, GST-MLLE; Polyadenylate-binding protein 1 (Homo sapiens), P11940; inhibition, % at 20 µM; 0.36% of 360,000 active; in the data active = inhibition above about 35%, passing the limit was not always enough;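 note: plate controls were DMSO wells with GST-MLLE for no effect and wells lacking GST-MLLE protein for full effect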
# eIF4H FP inh – human eIF4H binding inhibitors, primary screen, translation initiation inhibitor project, biochemical, uHTS, fluorescence polarization | 0.94% of 290,000 active | AID 2012, 2009 | eIF4H fluorescence polarization binding assay | Eukaryotic translation initiation factor 4H (Homo sapiens), Q15056 | inhibition, % at 35 µM;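 note: calls also rest on retests at 20 µM and on dose response follow-up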
# 14-3-3 Bad PPI – inhibitors of 14-3-3 zeta/Bad binding, primary screen, biochemical, TR-FRET, bovine 14-3-3 zeta; AID 781, 2007; TR-FRET 14-3-3zeta/Dy647-pBad peptide displacement, 1 h; 14-3-3 protein zeta/delta (Bos taurus), P63103; inhibition, % at 21.7 µM; 0.71% of 220,000 active;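 active = inhibition above about 70%, limit read from the data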;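 note: 0% = full 14-3-3 plus peptide FRET controls and 100% = background without 14-3-3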
# Target sequence (P63103 whole entry, looked up): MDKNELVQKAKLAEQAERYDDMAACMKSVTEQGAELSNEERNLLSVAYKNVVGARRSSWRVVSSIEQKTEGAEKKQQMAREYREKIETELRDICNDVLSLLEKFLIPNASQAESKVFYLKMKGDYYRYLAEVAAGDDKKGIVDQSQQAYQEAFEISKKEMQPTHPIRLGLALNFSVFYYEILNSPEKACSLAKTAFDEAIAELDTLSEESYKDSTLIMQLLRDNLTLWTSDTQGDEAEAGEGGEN
# eIF4E 4G PPI – eIF4E–eIF4G protein interaction inhibitors, primary screen, biochemical, uHTS, TR-FRET, eIF4GI fragment | Eukaryotic translation initiation factor 4E (Mus musculus) + Eukaryotic translation … | TR-FRET eIF4E-eIF4GI(517-606) binding, 2 h | inhibition, % at 21.7 µM | 0.37% of 220,000 active;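 active = inhibition above about 30%, limit read from the data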;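 note: 0% = full FRET control wells and 100% = background wells lacking eIF4GI fragment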
# Active calls of the source: *; i = inactive; ? = inconclusive; · = no result shown; + = active, no number; [ ] = remark or other dose. Unless noted, the rule behind the calls is not given here.
SMILES,PABP polyA inh,MLLE-PAM2 inh,eIF4H FP inh,14-3-3 Bad PPI,eIF4E 4G PPI
CCOC(=O)c1c(CN2CCOCC2)oc2ccc(OC)cc12,i,6,-4,79*,-3
Cc1cc(C)nc(SCNC(=O)c2ccc(Cl)cc2)n1,i,44*,0,6,4
COC(=O)c1ccc2c(=O)n(C3CCCCC3)c(SCC#N)nc2c1,i,-5,1,74*,-27
CCOC(=O)C1CCCN(C(=O)c2cccs2)CC1 (centres undefined),·,1,·,·,·
CCOC(=O)c1c(C)[nH]c(C(=O)COC(=O)c2ccc([N+](=O)[O-])o2)c1C,·,-9,·,·,·
C/C(=N\NC(=O)c1ccccc1-n1cccc1)C1CC1,i,10,-9,-5,0
Nc1ccccc1Sc1nc2ccccc2[nH]1,i,39*,9,-19,3
Cc1cccc2c1-c1sc(C(=O)Nc3ccccc3N3CCN(C)CC3)cc1CO2,i,1,0,1,-8
C=CCc1c(C)nc(-c2ccccc2)nc1N/N=C/c1ccccc1,i,-15,-4,3,5
CC(=O)Nc1cnc(-c2ccc3c(c2)OCO3)cn1,·,3,·,·,·
CC1(C(=O)Nc2cccc3ccccc23)CCN1C(=O)Cc1ccc(Cl)cc1Cl (centres undefined),·,-14,·,·,·
CCn1cc(S(=O)(=O)Nc2cccnc2)cn1,i,16,8,·,·
COCCCn1c(-c2ccco2)nc2ccccc2c1=O,i,1,4,5,1
Cc1nc2ccc(NS(=O)(=O)c3ccc(Br)cc3)cc2s1,·,-17,·,·,·
Cc1ccc(CSCCNS(C)(=O)=O)cc1,i,6,-8,-8,-15
N#C/C(=C\C=C\c1ccccc1[N+](=O)[O-])C(=O)NC1CCCCC1,?,4,-10,-5,2
O=C(Oc1ccccc1)c1cc(O)c(O)c(O)c1,·,17,·,·,·
Cc1cc(C)cc(OCC(=O)Nc2ccc(N3CCCC3)cc2)c1,i,-6,38,100*[fluorescence artefact?],9
Clc1nssc1=Nc1ccccc1,i,15,3,26,51*
O=C(C1CC(=O)N(c2ccc3c(c2)OCCO3)C1)N1CCN(Cc2ccccc2)CC1 (centres undefined),·,-10,·,·,·
NC(=S)n1[nH]c(-c2ccc([N+](=O)[O-])cc2)c(N=Nc2ccc(Cl)cc2)c1=O,+,38,?,93*,9
C=CCc1cc(C)ccc1OCC(O)CN1CCN(c2ccccc2)CC1 (centres undefined),i,-6,5,70*,1
O=C(CCl)Nc1nc(-c2ccco2)c(-c2ccco2)s1,i,-21,98,17,0
O=C(Nc1cccc(S(=O)(=O)NC2=NCCC2)c1)c1cc(-c2ccco2)nc2ccccc12,+,-28,90*,66,48*
CC1CCN(C(=O)CSc2nncn2C)CC1,i,2,0,1,0
SMILES,PABP polyA inh,MLLE-PAM2 inh,eIF4H FP inh,14-3-3 Bad PPI,eIF4E 4G PPI
COc1ccc(OCCOc2ccc(/C=C3\C(=N)N4N=C(C)SC4=NC3=O)cc2)cc1,·,-23,·,·,·
N#C/C(=C\c1ccc(OC(=O)c2ccc(Cl)s2)cc1)c1nc2ccccc2[nH]1,+,16,51*,31,23
CCOC(=O)c1c(NC(=O)CC(C)C)sc(C(C)=O)c1C,i,12,-5,-8,-4
O=C(COC(=O)c1ccc2c(c1)C(=O)N(c1cccc3ncccc13)C2=O)c1ccc(Cl)cc1,i,-1,2,75*,12
CC(C)CC[n+]1ccccc1/C=C/c1ccc(N(C)C)cc1,+,-165,?,·,·
c1ccc(CC2CCN(C3=Nc4cccc5cccc3c45)CC2)cc1,i,-30,92*,6,2
CCOC(=O)c1c(NC(=O)c2cc(-c3ccc(O)cc3)on2)sc(C(C)=O)c1C,i,-7,6,65,31*
COc1ccc(NC(=O)COc2ccccc2C)cc1S(=O)(=O)N1CCCCC1,·,-14,·,·,·
COCCN1Cc2cccc(C(=O)Nc3ccc(S(=O)(=O)N4CCCCCC4)cc3)c2C1=O,i,18,-8,4,1
O=S(=O)(O)c1cc(Cl)cc(N=Nc2ccc(O)cc2O)c1O,·,7,·,·,·
COc1cccc(NC(=O)/C=C/c2ccco2)c1,i,-9,-3,-21,-4
O=C(NC(=S)NCc1cccnc1)c1cc2ccccc2o1,i,32,-5,-3,2
S=c1[nH]c2ccccc2n2c(=S)[nH]nc12,i,41*,3,·,·
COc1ccccc1NC1CCCCC1NS(=O)(=O)c1ccccc1 (centres undefined),i,0,-9,·,·
Cc1c(CCC(=O)NCCCCCC(=O)O)c(=O)oc2cc3occ(-c4ccccc4)c3cc12,+,12,72*,·,·
CCN(c1ccccc1)S(=O)(=O)c1ccc(Cl)c(NC(=O)CN(C)C2CCN(C)CC2)c1,i,-3,1,90*,1
COc1ccc(-n2nnnc2SCC(=O)NNC(=O)c2ccc([N+](=O)[O-])cc2)cc1,+,-61,63*,7,2
OC(Cc1ccccc1Br)c1ncc(-c2cccc(C(F)(F)F)c2)[nH]1 (centres undefined),·,-7,·,·,·
COc1ccc(/C=N/n2c(-c3cccs3)n[nH]c2=S)cc1,i,-36,4,-11,33*
CCOC(=O)C1CCCN(Cc2ccccc2Cl)C1 (centres undefined),i,8,-8,71*,-5
CNS(=O)(=O)c1ccc(OC)c(-c2nnc3c4ccccc4c(C)nn23)c1,i,15,0,92*,-5
CN(C[C@H](Cc1ccccc1)N(CCN(CCc1ccccc1)N=O)N=O)N=O,+,-9,-8,-2,2
COCCN(Cc1ccc(OC)cc1)c1c(C)nc2ccc(C(=O)Nc3ccc(NC(C)=O)cc3)cn12,·,8,·,·,·
CCOC(=O)N1CCN(Cc2ccc(F)cc2F)CC1,i,-2,2,91*,4
